Only some compounds are listed: those with a hit (about 4.5% of all), similar ones and a draw of the others.
hgDAF-12 ag: H. glycines DAF-12 receptor agonists, primary screen, cell-based, luminescence, HEK293, GAL4 fusion, UAS-luciferase. HEK293 GAL4-hgDAF12 UAS-luciferase reporter, agonist luminescence; normalized to butyrate control. Nuclear hormone receptor DAF-12 (Heterodera glycines), GAL4 fusion. 370,000 tested, 1.8% active. activation, % at 6.8 µM;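 active = activation above a cutoff set at the mean of all screened compounds plus 3 SD, cut at about 10% in these data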;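 note: 0% = DMSO wells and 100% = sodium butyrate wells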
hcDAF-12 act: H. contortus DAF-12 nuclear receptor activators, primary screen, cell-based, luminescence, HEK293, lit1-tk-luc reporter; HEK293 hcDAF-12 lit1-tk-luc reporter; 0% DMSO, 100% Δ7-dafachronic acid; activation, % at 6.8 µM; 370,000 tested, 1.4% active; AID 652067, 2013;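 active = activation above the mean of all tested compounds plus 3 SD, cut at about 5.5% in these data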;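 note: 100% = response to 3 µM Δ7-dafachronic acid high control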
ssDAF-12 act: S. stercoralis DAF-12 nuclear receptor activators, primary screen, cell-based, luminescence, HEK293, GRIP1 co-expression, lit1-tk-luc | HEK293 ssDAF-12/GRIP1 lit1-tk-luc reporter; % of 3 µM dafachronic acid response | activation, % at 6.8 µM | 370,000 tested, 1% active | AID 652126, 2013;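 active = activation above the mean over all tested compounds plus 3 SD, cut at about 0.9% in these data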;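 note: 0% = DMSO-only wells and 100% = 3 µM delta7-dafachronic acid wells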
DAX1 inh-1: DAX1 (NR0B1) inhibitors on StAR promoter, primary screen, cell-based, luminescence, SF-1 (NR5A1), full-length DAX-1; HEK293T StAR-luciferase reporter, SF-1/DAX-1 repression relief; inhibition, % at 6.8 µM; 370,000 tested, 1.1% active; AID 652010, 2013;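 active = inhibition above the mean over all tested compounds plus 3 SD, cut at about 3.6% in these data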;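 note: 0% = DAX-1 cells with DMSO and 100% = cells lacking DAX-1 with DMSO; higher inhibition means more luminescence from relief of DAX-1 repression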
FXN GAA850 act: FXN promoter activators, primary screen, cell-based, luciferase luminescence, HEK293 lucGAA850; HEK293 lucGAA850 FXN promoter luciferase reporter, 24 h; percent of 10 µM SAHA response; activation, % at 6 µM; 360,000 tested, 0.56% active;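 active = activation above the average of all compounds screened plus 3 SD, cutoff fixed separately per campaign, cut at about 7.5% in these data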;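 note: 0% = DMSO wells and 100% = 10 µM SAHA wells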
DAX1 inh-2: DAX1 (NR0B1) inhibitors, primary screen, cell-based, HEK293, Gal4-DAX1, luciferase luminescence; Nuclear receptor subfamily 0 group B member 1 (Homo sapiens), P51843; HEK293 Gal4-DAX1 luciferase reporter; inhibition, % at 6.75 µM; 340,000 tested, 0.99% active;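 active = inhibition above the mean over all tested compounds plus 3 SD, cut at about 4.2% in these data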;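 note: 0% = DAX1-transfected cells with DMSO and 100% = empty-vector control cells with DMSO; inhibition shows as a rise in luminescence from relieved DAX1 repression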
Target sequence (P51843 207-470 limits assumed): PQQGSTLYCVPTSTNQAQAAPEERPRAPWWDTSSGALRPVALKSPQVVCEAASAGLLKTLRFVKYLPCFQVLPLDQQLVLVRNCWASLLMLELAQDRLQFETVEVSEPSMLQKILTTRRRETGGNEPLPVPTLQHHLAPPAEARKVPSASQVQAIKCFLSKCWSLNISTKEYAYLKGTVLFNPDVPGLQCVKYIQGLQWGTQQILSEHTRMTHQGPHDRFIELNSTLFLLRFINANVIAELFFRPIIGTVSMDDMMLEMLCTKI
LXR ag: LXR agonists, Gal4 luciferase reporter, confirmation, counter-screen for hcDAF-12 agonist project, cell-based, luminescence, HEK293, H. contortus campaign. shares compounds with hcDAF-12 act. HEK293 Gal4-LXR tk-luc reporter, 24 h; normalized: DMSO 0%, positive control 100%. activation, % at 6.8 µM. 3,400 tested, under 10 active;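 active = mean percent activation of the reporter above a cutoff set as the average over tested compounds plus their standard deviation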
hcDAF12 ag: H. contortus DAF-12 receptor agonists, confirmation, cell-based, luminescence, HEK293, lit1-tk-luc, triplicate; 3,400 tested, 61% active; AID 743032, 2013; activation, % at 6.8 µM; shares compounds with hcDAF-12 act; HEK293 hcDAF-12 lit1-tk-luc reporter; % of Δ7-dafachronic acid response;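 active = mean activation across triplicate tests above the threshold derived from the earlier primary screen, cut at about 5.5% in these data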;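 note: 0% = DMSO only wells and 100% = 3 µM Δ7-dafachronic acid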
hgDAF12 conf: H. glycines DAF-12 receptor agonists, confirmation, cell-based, luminescence, HEK293, GAL4-LBD fusion | activation, % at 6.8 µM | HEK293 GAL4-hgDAF12 luciferase reporter, agonist mode; percent of butyrate response | shares compounds with hgDAF-12 ag | 3,300 tested, 80% active;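 active = mean activation over triplicate wells above the hit cutoff derived from the earlier primary screen, cut at about 11% in these data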;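 note: 0% = DMSO low control and 100% = 2 mM sodium butyrate high control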
LXRb DAF12 ctr: LXR agonists, Gal4 luciferase reporter, confirmation, counter-screen for hgDAF-12 agonist project, cell-based, luminescence, HEK293, H. glycines campaign; 24 h; shares compounds with hgDAF-12 ag; activation, % at 6.8 µM; AID 743051, 2013; 3,300 tested, under 10 active;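 active = mean activation of the triplicate above a set limit carried over from the primary screen, none filed active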
An asterisk follows results filed as active; x = no result shown.

SMILES	hgDAF-12 ag	hcDAF-12 act	ssDAF-12 act	DAX1 inh-1	FXN GAA850 act	DAX1 inh-2	LXR ag	hcDAF12 ag	others
CSc1ccc(C(=O)C2CCCN(Cc3cc4ccccc4[nH]3)C2)cc1 (centres undefined)	0.2	6.7*	0.6	0.2	1.8	0.2	-0.1	5.6
COc1ccc2nc(NC3=NCCN3)sc2c1	11.9*	10.2*	1.0*	2.8	4.0	3.3	1.1	7.4*
CC1CC2CC(=O)CCC2(C)C2CCC3(C)C(O)CCC3C12 (centres undefined)	-1.1	1.4	-1.0	-0.5	3.7	-0.1	x	x
COc1ccc(C(C)=O)cc1CC(C(=O)c1ccc(Br)cc1)N(C)C (centres undefined)	13.7*	0.2	-1.1	-0.2	2.1	-0.1	x	x	hgDAF12 conf=-0.5;LXRb DAF12 ctr=0.0
COc1ccc(NP2(=O)NCCCN2)cc1	1.3	-1.2	-0.9	0.6	0.5	-0.5	x	x
CCn1c(O)c(C=Nc2cc(Cl)ccc2Cl)c(=O)n(CC)c1=O	3.1	6.8*	0.0	-0.2	1.9	0.1	-0.3	1.1
CN(C)C(Cc1ccccc1)C(=O)c1c[nH]c2ccccc12 (centres undefined)	2.2	6.8*	0.4	0.5	-0.6	-0.6	0.1	2.4
O=S1(=O)NCC2(CC2)CN1Cc1ccccc1	-0.5	-0.5	-1.2	0.0	x	x	x	x
CC(C)C(C(=O)NC(C)(C)C)N1C(=O)CN=C(c2ccccc2)c2ccccc21 (centres undefined)	-4.1	-2.1	-1.6	-0.7	x	x	x	x
O=C(NC(CCC(O)CO)P(=O)(Oc1ccccc1)Oc1ccccc1)OCc1ccccc1 (centres undefined)	0.0	0.0	-0.7	1.4	x	x	x	x
COC(=O)[C@@H]1N=C(c2ccc(OC)cc2)O[C@]12C(=O)N(Cc1ccccc1)c1ccccc12	0.5	-0.7	-0.7	2.0	x	x	x	x
C[C@]12CCC3C(CC[C@H]4C[C@@H](O)CC[C@]34C)C1C[C@@H](Br)[C@H]2O (some centres undefined)	-1.0	-0.1	-1.1	0.2	0.7	x	x	x
Nc1c2c(nc3sc4c(c13)CCCC4)CCCCC2	14.3*	3.2	-0.4	2.4	5.9	3.0	x	x	hgDAF12 conf=17.6*;LXRb DAF12 ctr=0.9
O=C1NC(=O)C(C2CCOC2=O)N1 (centres undefined)	-1.8	0.4	-1.1	0.1	-1.3	0.4	x	x
CN1CCCC2c3ccccc3CCC21 (centres undefined)	-3.7	0.2	-0.9	0.7	0.6	3.4	x	x
N#Cc1c(Br)n(C2OC(CO)C(O)C2O)c2ncnc(N)c12 (centres undefined)	17.9*	1.5	-0.7	0.4	0.0	7.6*	x	x	hgDAF12 conf=10.4;LXRb DAF12 ctr=0.6

High-throughput results from PubChem.
